# Screening results from PubChem.
# Compounds with a hit are over-represented: about 3% of the library has one in this group of screens.
# esBAF inh: SWI/SNF esBAF complex inhibition | mouse ES cells, Bmi1-luciferase knock-in reporter, 24 h; 100% = twice the neutral-well signal | reporter increase, % at 12.5 µM | 2% of 350,000 active | AID 602393; in the data active means activation above about 40%; inconclusive means no clear call, values can overlap the other calls;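 further: a rise in the Bmi1 reporter signal indicates esBAF inhibition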
# Wnt bcat act: activators of Wnt/beta-catenin signaling; Wnt/beta-catenin reporter cell assay, activator, plate reader; activation, % at 9.35 µM; 1.2% of 300,000 active; in the data active means activation above about 30%, passing the limit was not always enough; inconclusive means no clear call, values can overlap the other calls
# Vif imaging: HIV Vif inhibition | AID 602346 | 0.35% of 340,000 active | HEK293T cells, Vif self-association by quenched fluorescence, imaging, 24 h | inhibition, % at 7.49 µM; in the data active means inhibition above about 50%, passing the limit was not always enough; inconclusive means no clear call, values can overlap the other calls; inactive means below about 31%
# PfHsp90 set2: growth inhibition of yeast expressing Plasmodium Hsp90; S. cerevisiae expressing PfHsp90, BacTiter-Glo ATP, 48 h; yeast lacking PDR1 and PDR3 efflux regulators; inhibition, % at 9.4 µM; 0.32% of 310,000 active;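 active means every replicate shows inhibition above about 80%, whatever the replicate mean, limit read from the data; inconclusive means mean inhibition reaches the set limit but some replicate falls short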
# N-glyco inh: N-linked glycosylation inhibition; 0.23% of 360,000 active; D54 ERlucT glycosylation luciferase reporter, 24 h; percent of 100 nM tunicamycin response; reporter increase, % at 12.5 µM;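 active means mean luciferase reporter signal, scaled so untreated is 0 and the glycosylation-blocking control 100, at or above a set limit in every replicate; inconclusive means mean reaches the limit but not every replicate does; inactive means mean below the limit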;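 further: luciferase carries N-glycosylation sites so blocking glycosylation raises the light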
# MITF act: activators of MITF-driven TRPM1 promoter activity in SK-MEL-5 cells; 0.75% of 300,000 active; SK-MEL-5 TRPM1-promoter luciferase, 24 h; % of positive control, neutral wells = 0; AID 588334; activation, % at 12.5 µM;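 active means mean activation of at least 80% with every replicate also reaching 80%; inconclusive means mean reaches 80% but some replicate falls short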
# Numbers stand for hits; n = inactive; u = inconclusive; x = not tested or not shown.
SMILES,esBAF inh,Wnt bcat act,Vif imaging,PfHsp90 set2,N-glyco inh,MITF act
O=C(CN1C(=O)S/C(=C\C=C\c2ccccc2)C1=O)Nc1cccc(O)c1,65.2,n,n,n,n,n
CC(=O)NC(c1cccc(F)c1)c1nc(-c2cnn(C)c2)cs1 (stereo not drawn),n,n,n,x,n,x
Cc1ccc(N=Nc2ccc(N)cc2C)c(S(N)(=O)=O)c1,n,n,n,n,n,n
C[C@@H]1CN([C@@H](C)CO)C(=O)c2c(c3ccccc3n2C)-c2ccccc2CO[C@@H]1CN(C)C(=O)c1ccncc1,n,x,x,x,x,x
O=C1C(=C2CCCCC2)SC(=S)N1Cc1ccco1,n,n,n,n,n,n
COc1ccc(Sc2nnc(Cc3ccccc3)c3ccccc23)cc1,n,n,x,n,n,n
O=C(Nc1ccccc1Br)c1ccc(N2CCCC2=O)cc1,55.1,37.3,n,n,n,87.3
Clc1ccccc1-c1ncc(-c2ccccc2)o1,n,56.5,n,n,n,n
CS(=O)(=O)N1C[C@@H](O)COC[C@H]2O[C@H](CC(=O)NCCc3ccncc3)CC[C@@H]21,n,x,x,x,x,x
CC1CCC(NC(=O)c2ccc(Br)o2)CC1 (stereo not drawn),n,n,n,x,n,x
COc1ccc2sc(N(CCCN(C)C)C(=O)c3ccc(S(=O)(=O)N4CCCc5ccccc54)cc3)nc2c1,n,n,x,x,n,n
CC(=O)Nc1ccc(NC(=O)c2sc3nc4n(c(=O)c3c2C)CCCCC4)cc1,x,n,n,n,n,n
Clc1ccc(Cc2nc(-c3ccncc3)no2)cc1,x,n,n,n,n,n
Cc1ccc(-n2[nH]c(C)c(/C=C3/C=Nc4ccccc43)c2=O)cc1C,53.8,n,n,n,n,n
Cc1ccc(OCc2cc(C(=O)N(C)Cc3cnn(C)c3)no2)cc1C,45.7,n,n,x,n,x
Cc1[nH][nH]c(=O)c1C(c1ccc(-c2ccc(Cl)c(Cl)c2)o1)c1c(C)[nH][nH]c1=O,n,x,n,n,46,n
CCOc1cc(CNS(=O)(=O)c2ccc3c(c2)CC(=O)N3C)cc(OCC)c1OCC,n,n,n,n,n,n
O=S(=O)(Cc1cc(-c2ccc(Cl)cc2)no1)c1ccccc1,51,n,n,x,n,u
CCOc1ncccc1C(=O)Nc1ccc2c(c1)OCO2,x,n,n,x,n,n
Oc1c(C(c2ccccc2Cl)N2CCCC2)ccc2cccnc12 (stereo not drawn),x,n,n,118.8,n,n
COc1ccc(C2=NN(c3ccccc3)C(c3ccc(OC)c(OC)c3)C2)cc1 (stereo not drawn),46.5,n,n,n,n,84.3
O=C(NCc1cc(F)ccc1F)C1CCC(=O)N(C2CCCCCC2)C1 (stereo not drawn),47.8,n,n,n,n,n
COC(=O)c1ccc(N=NN2CCCCCC2)cc1,x,n,n,n,n,105.7
CN=C(Nc1ccccc1OC)SC1CC(=O)N(c2ccc(C(=O)OC)cc2)C1=O (stereo not drawn),x,x,n,x,n,n
Cc1cc2ncn(/N=C/c3ccc([N+](=O)[O-])s3)c2cc1C,x,n,n,n,n,n
SMILES,esBAF inh,Wnt bcat act,Vif imaging,PfHsp90 set2,N-glyco inh,MITF act
CCCc1nc2c3ccccc3ccn2c1Cc1ccccc1,52,33,x,x,n,x
CC(Nc1nc(-c2ccccc2O)nc2ccccc12)c1ccccc1 (stereo not drawn),n,n,n,n,29.0,n
C=CCOC(=O)CC(NC(=O)c1ccccc1)c1ccccc1 (stereo not drawn),n,x,n,n,n,x
O=C(NCc1ccccc1)c1c[nH]c2cc3c(cc2c1=O)OCCO3,51.2,n,n,n,n,n
COc1ccccc1C(O)(C(=O)NN(C(=O)c1ccccc1)c1ccccc1C)c1cccs1 (stereo not drawn),n,x,52.1,n,n,x
O=C1c2ccccc2NC(c2cccc(O)c2)N1O (stereo not drawn),n,n,n,n,n,n
CCCNC(=O)[C@@H]1[C@@H](CO)[C@@H]2Cn3c(ccc(C4=CCCC4)c3=O)[C@H]1N2,n,x,x,x,x,x
CCc1ccc(C2c3[nH]c4ccccc4c3CCN2C(=O)c2ccc(=O)n(C)n2)cc1 (stereo not drawn),n,n,n,n,n,n
CS(=O)(=O)n1c2ccccc2c(=O)n1-c1ccccc1CCl,56,n,n,x,n,x
Cc1noc(C)c1S(=O)(=O)Nc1ccc2c(c1)C(=O)N([C@H](C)CO)C[C@H](C)[C@@H](CN(C)C(=O)Nc1ccc(F)cc1)OCCCC[C@H](C)O2,n,x,x,x,x,x
CCOc1ccc(NC(=O)C2CC3CCC2C3)cc1 (stereo not drawn),x,n,n,x,n,x
CC(C)c1cn(CC[C@H]2CC[C@H](NC(=O)C3CC3)[C@H](CO)O2)nn1,n,x,x,x,x,x
COC(=O)[C@@]1(Sc2ccc(C)cc2)CC(=O)N[C@@H]1c1ccc(C(F)(F)F)cc1,x,n,x,x,x,x
Cc1nnc(C)n1/N=C/c1cc(Br)cc(Br)c1O,x,x,n,100.6,n,n
O=C(/C=C/c1ccoc1)c1ccccc1O,x,n,n,n,n,n
CCn1c2ccccc2c2nc3cc(OC)c(OC)cc3nc21,48.8,n,n,x,n,x
COc1ccc(NC(=S)N/C(=N/CS(=O)(=O)c2ccccc2)c2ccccc2)cc1,n,37.2,n,n,n,n
Cc1ccccc1C(=O)O/N=C(\N)Cc1cccs1,53,n,n,n,n,94
Cc1ccccc1NC(=O)c1cc2ccccc2o1,47,n,n,n,n,n
CCOc1ccc(C2=NNC(c3cccs3)=Nc3ccc(OC)cc32)cc1OCC,n,n,n,n,n,n
Cc1ccccc1NC(=O)C(C)OC(=O)CNS(=O)(=O)c1ccc(C#N)cc1 (stereo not drawn),x,n,n,n,n,n
O=c1c2ccccc2nc2c3ccccc3c(NCc3ccccn3)nn12,x,49,n,n,n,n
CCCOc1ccc(-c2cnc(SCC(N)=O)nc2N)cc1,n,n,n,n,n,n
Cc1ccc2nc(-c3cccc(NS(C)(=O)=O)c3)cc(-c3ccccc3)c2c1,x,n,n,100.1,n,n
CC(C)C(=O)NCCc1nc(-c2ccccc2Cl)no1,n,n,83.3,n,n,n
SMILES,esBAF inh,Wnt bcat act,Vif imaging,PfHsp90 set2,N-glyco inh,MITF act
CCNC(=O)C[C@@H]1CC[C@@H]2[C@H](COC[C@@H](O)CN2C(=O)Nc2ccc3c(c2)OCO3)O1,n,x,x,x,x,x
CC(=O)NC(CC(=O)O)c1ccccc1 (stereo not drawn),n,n,n,n,n,n
Cc1ccc(Sc2c(CO)c(-c3ccccc3)nn2C)cc1,x,n,n,n,29,n
CCOc1ccc(NC(=O)c2ccccc2SC)cc1,46,n,n,n,n,n
NNC(=O)c1ccc(COc2ccc3ccccc3c2)cc1,x,33,n,n,n,n
COc1ccc(S(=O)(=O)Nc2ccc3c(c2)C(=O)N([C@@H](C)CO)C[C@H](C)[C@@H](CN(C)Cc2ccncc2)OCCCC[C@H](C)O3)cc1,n,x,x,x,x,x
Fc1ccc(OCc2nc3ccccc3s2)cc1,x,59.3,n,n,n,n
O=C(N/N=C\C=C\c1ccco1)c1cc(-c2ccc3ccccc3c2)n[nH]1,x,57,n,n,n,n
